# Measured values as given in PubChem BioAssay.
# Calls of active or inactive are those of the source.
# What was measured:
# [1] = optical density shifts of acrAB sulA E. coli – strain DRC41, OD650, 48 h, E. coli filamentation inducer project, primary screen (AID 1152); conditions: higher = more signal, called active from +8 up or from −8 down;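 further: E. coli MC1000 strain DRC41 lacking acrAB efflux pump and sulA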
# [2] = probe aLefty1 binding on compound microarray – biochemical, small-molecule microarray, 635/667 nm fluorescence, primary screen (AID 1153); conditions: higher = more signal;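 further: score merges spot fluorescence with signal-to-noise ratio from the scanned slide images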
# [3] = plasmodial surface anion channel blockers, osmotic lysis – cell-based, P. falciparum Indochina, OD700, 1 h, primary screen (AID 1154); conditions: P. falciparum Indochina infected RBC osmotic lysis, higher = more signal, called active from +8 up or from −8 down
# [4] = plasmodial surface anion channel blockers, osmotic lysis – cell-based, P. falciparum Indochina, OD700, 2 h, primary screen (AID 1155);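 further: lysis reports solute entry through the parasite surface anion channel PSAC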; conditions: P. falciparum Indochina infected erythrocytes, higher = more signal, called active from +8 up or from −8 down
# [5] = changes in parasitized red cell lysis, either direction – P. falciparum Indochina, OD700, 3 h, PSAC antagonist project, primary screen (AID 1156); conditions: P. falciparum-infected erythrocytes, osmotic lysis, higher = more signal, called active from +8 up or from −8 down
# [6] = plasmodial surface anion channel blockers, osmotic lysis – cell-based, P. falciparum Indochina, OD700, 18 h, primary screen (AID 1157); conditions: P. falciparum Indochina infected erythrocytes, osmotic lysis OD700, 18 h; higher = more signal, called active from +8 up or from −8 down
# [7] = S6 kinase pathway phospho-S6 level changes – cell-based, A549, cytoblot, luminescence, serum-stimulated, primary screen (AID 1158); conditions: 5 h, higher = more signal;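 further: serum-stimulated A549 lung adenocarcinoma cells; signal is phosphorylated S6 detected by cytoblot immunostaining with HRP secondary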
# [8] = molecular target: NADPH oxidase 2 (Homo sapiens) (UniProt P04839); experiment: compounds shifting NOX2 Amplex Red fluorescence – cell-based, HEK293-NOX2, PMA-stimulated, NOX inhibitor project, primary screen (AID 1159); conditions: 45 min, higher = more signal, called active from +8 up or from −8 down; further: test concentration not given here
# [9] = molecular target: NADPH oxidase 4 (Homo sapiens) (UniProt Q9NPH5); experiment: compounds shifting NOX4 Amplex Red fluorescence – cell-based, HEK293-NOX4, tetracycline-induced, NOX inhibitor project, primary screen (AID 1160); conditions: HEK293-NOX4, Amplex Red H2O2 fluorescence, 45 min; higher = more signal, called active from +8 up or from −8 down
# [10] = molecular target: NADPH oxidase 5 (Homo sapiens) (UniProt Q96PH1); experiment: compounds shifting NOX5 Amplex Red fluorescence – cell-based, HEK293-NOX5, NOX inhibitor project, primary screen (AID 1161); conditions: HEK293-NOX5, ionomycin, 45 min, higher = more signal
# [11] = compound effects on lung adenocarcinoma cell viability – A549, calcein-AM fluorescence, 48 h, basal, profiling panel (AID 1162); conditions: higher = more signal; further: test concentration not given here
# [12] = compound effects on differentiated 3T3-L1 adipocyte viability – cell-based, 3T3-L1 adipocytes, calcein-AM fluorescence, 48 h, basal, profiling panel (AID 1163); conditions: 3T3-L1 adipocytes viability, higher = more signal; further: test concentration not given here
# [13] = compound effects on hepatocellular carcinoma cell viability – HepG2, calcein-AM fluorescence, 48 h, basal, profiling panel (AID 1164); conditions: higher = more signal; further: test concentration not given here
# [14] = compound effects on multiple myeloma cell viability – MM1S, calcein-AM fluorescence, 48 h, basal, profiling panel (AID 1165); conditions: higher = more signal; further: test concentration not given here
# [15] = calcein-AM signal in unstimulated myeloma cells – cell-based, calcein-AM fluorescence, 48 h, PK04 Diversity Set, profiling panel (AID 1166); conditions: RPMI8226 myeloma viability, higher = more signal;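 further: cells grown under basal conditions without added stimulus; test concentration not given here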
# [16] = JC-1 mitochondrial signal, unstimulated HepG2 cells – cell-based, JC-1 fluorescence, 24 h, 100 nL compound, profiling panel (AID 1167); conditions: HepG2 mitochondrial potential, higher = more signal; further: test concentration not given here
# [17] = JC-1 mitochondrial signal, unstimulated adipocytes – cell-based, JC-1 fluorescence, 3T3-L1 adipocytes, 24 h, 100 nL compound, profiling panel (AID 1168); conditions: JC-1 mitochondrial fluorescence, higher = more signal, called active from +8 up or from −8 down; further: test concentration not given here
# [18] = JC-1 mitochondrial signal, unstimulated myeloma cells – cell-based, JC-1 fluorescence, RPMI8226, 24 h, 100 nL compound, profiling panel (AID 1169); conditions: JC-1 mitochondrial potential fluorescence, higher = more signal; further: test concentration not given here
# [19] = JC-1 mitochondrial signal, unstimulated MM1S myeloma – cell-based, JC-1 fluorescence, 24 h, 100 nL compound, profiling panel (AID 1170); conditions: MM1S mitochondrial potential, higher = more signal; further: test concentration not given here
# [20] = resazurin metabolic signal in A549 cells – cell-based, resazurin fluorescence, 24 h, PK04 Diversity Set, profiling panel (AID 1171); conditions: A549 viability, higher = more signal, called active from +8 up or from −8 down; further: test concentration not given here
# Chain of NADPH oxidase 2 (Homo sapiens) (P04839 whole entry, looked up): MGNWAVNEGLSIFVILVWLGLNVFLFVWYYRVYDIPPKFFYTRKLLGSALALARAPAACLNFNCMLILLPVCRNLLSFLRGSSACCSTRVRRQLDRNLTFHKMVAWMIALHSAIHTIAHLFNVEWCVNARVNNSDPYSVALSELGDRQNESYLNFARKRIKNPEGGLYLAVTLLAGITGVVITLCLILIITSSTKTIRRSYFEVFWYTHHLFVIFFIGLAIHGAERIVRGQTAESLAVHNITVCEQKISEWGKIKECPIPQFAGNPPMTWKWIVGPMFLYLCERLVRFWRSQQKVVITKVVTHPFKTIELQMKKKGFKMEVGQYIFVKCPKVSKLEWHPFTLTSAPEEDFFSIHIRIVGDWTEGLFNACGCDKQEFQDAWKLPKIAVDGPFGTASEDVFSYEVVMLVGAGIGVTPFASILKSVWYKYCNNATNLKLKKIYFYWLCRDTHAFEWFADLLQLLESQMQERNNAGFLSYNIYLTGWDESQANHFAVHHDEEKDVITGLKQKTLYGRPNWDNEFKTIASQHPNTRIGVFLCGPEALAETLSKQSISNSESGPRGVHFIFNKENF
# Chain of NADPH oxidase 5 (Homo sapiens) (Q96PH1 whole entry, looked up): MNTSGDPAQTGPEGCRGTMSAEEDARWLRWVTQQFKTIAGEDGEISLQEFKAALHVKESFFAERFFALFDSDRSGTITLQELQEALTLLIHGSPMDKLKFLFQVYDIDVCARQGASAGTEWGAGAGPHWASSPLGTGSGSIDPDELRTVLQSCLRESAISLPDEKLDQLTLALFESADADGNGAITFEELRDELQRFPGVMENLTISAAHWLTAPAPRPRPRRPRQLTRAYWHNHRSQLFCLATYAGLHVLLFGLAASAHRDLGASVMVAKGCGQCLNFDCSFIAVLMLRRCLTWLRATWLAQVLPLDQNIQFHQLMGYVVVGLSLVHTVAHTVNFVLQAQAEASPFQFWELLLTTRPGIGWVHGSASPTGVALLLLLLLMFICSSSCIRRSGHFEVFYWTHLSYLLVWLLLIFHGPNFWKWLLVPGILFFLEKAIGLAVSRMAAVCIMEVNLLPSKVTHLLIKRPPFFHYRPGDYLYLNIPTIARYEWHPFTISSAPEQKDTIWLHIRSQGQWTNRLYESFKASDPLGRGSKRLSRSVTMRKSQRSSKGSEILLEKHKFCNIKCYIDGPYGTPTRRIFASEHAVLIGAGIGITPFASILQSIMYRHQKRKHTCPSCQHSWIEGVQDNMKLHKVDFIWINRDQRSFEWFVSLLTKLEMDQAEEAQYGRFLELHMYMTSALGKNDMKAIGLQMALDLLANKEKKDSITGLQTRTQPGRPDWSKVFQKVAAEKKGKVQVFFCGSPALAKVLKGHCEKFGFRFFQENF
# Chain of NADPH oxidase 4 (Homo sapiens) (Q9NPH5 whole entry, looked up): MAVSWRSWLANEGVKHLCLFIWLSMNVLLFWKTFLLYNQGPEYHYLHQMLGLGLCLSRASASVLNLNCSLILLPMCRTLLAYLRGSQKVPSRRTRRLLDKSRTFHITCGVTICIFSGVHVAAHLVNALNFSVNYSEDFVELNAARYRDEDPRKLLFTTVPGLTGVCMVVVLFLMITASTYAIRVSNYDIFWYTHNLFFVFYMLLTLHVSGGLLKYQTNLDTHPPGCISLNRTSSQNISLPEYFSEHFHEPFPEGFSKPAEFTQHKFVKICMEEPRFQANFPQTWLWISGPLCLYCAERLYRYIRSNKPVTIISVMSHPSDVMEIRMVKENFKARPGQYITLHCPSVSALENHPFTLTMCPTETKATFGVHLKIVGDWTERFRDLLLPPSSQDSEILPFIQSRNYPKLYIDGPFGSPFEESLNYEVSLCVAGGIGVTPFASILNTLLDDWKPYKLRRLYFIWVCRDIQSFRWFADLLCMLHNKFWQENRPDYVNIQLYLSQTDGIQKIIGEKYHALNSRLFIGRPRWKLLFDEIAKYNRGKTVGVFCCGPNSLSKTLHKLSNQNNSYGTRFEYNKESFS
Compound,z-score [1],composite z-score [2],z-score [3],z-score [4],z-score [5],z-score [6],z-score [7],z-score [8],z-score [9],z-score [10],z-score [11],z-score [12],z-score [13],z-score [14],z-score [15],z-score [16],z-score [17],z-score [18],z-score [19],z-score [20]
COCCCNC(=O)[C@@]1(c2ccc([N+](=O)[O-])cc2)CC(=O)N(C2CCCCC2)[C@@H]1c1ccc(CO)cc1,0.857 (inactive),-0.602,1.93 (inactive),0.349 (inactive),1.76 (inactive),0.499 (inactive),-0.203,0.929 (inactive),0.721 (inactive),0.537,0.286,0.0134,0.366,-0.214,-0.0968,0.437,-0.605 (inactive),0.00327,0.509,0.902 (inactive)
C=CCNC(=O)[C@@H]1[C@H]2C(=O)O[C@H](c3ccccc3)[C@H](c3ccccc3)N2[C@H](c2ccc(OCCO)cc2)[C@@]12C(=O)N(C(=O)OCCOC)c1ccc(C#CC3(O)CCCCCC3)cc12,2.62 (inactive),0.372,5.36 (inactive),2.14 (inactive),0.539 (inactive),0.761 (inactive),3.82,1.03 (inactive),0.845 (inactive),-1.14,0.0803,3.14,-1.53,-1.07,-1.16,-1.43,0.738 (inactive),-0.814,-1.05,0.338 (inactive)
CN1C2C=C(c3ccc(CO)cc3)C(C3C(=O)N(C(N)=O)C(=O)C32)C1c1cccs1 (stereo not given),1.37 (inactive),-0.0893,2.26 (inactive),-1.44 (inactive),-0.71 (inactive),-1.37 (inactive),-0.402,1.57 (inactive),-0.124 (inactive),-0.0981,0.555,1.64,-0.542,0.31,1.07,0.171,0.497 (inactive),-0.21,0.491,0.567 (inactive)
O=C1O[C@@H](c2ccccc2)[C@@H](c2ccccc2)N2[C@@H](c3ccc(OCCO)cc3)[C@]3(C(=O)Nc4ccc(C#CCCO)cc43)[C@@H](C(=O)N3CCN(c4ncccn4)CC3)[C@H]12,0.533 (inactive),0.242,3.54 (inactive),1.71 (inactive),-1.56 (inactive),0.664 (inactive),-0.436,2 (inactive),0.677 (inactive),0.589,0.848,0.38,-0.17,0.0057,0.442,0.0349,1.88 (inactive),-0.623,0.173,0.293 (inactive)
C=CCNC(=O)[C@H]1[C@@H]2C(=O)O[C@@H](c3ccccc3)[C@@H](c3ccccc3)N2[C@@H](c2ccccc2OCCO)[C@]12C(=O)N(C(=O)OCCOC)c1ccc(C#CCNC(N)=O)cc12,1.8 (inactive),0.178,2.13 (inactive),-0.0443 (inactive),0.391 (inactive),-1.3 (inactive),1.78,1.76 (inactive),1.35 (inactive),-0.971,0.883,1.68,-0.127,-1.13,-0.66,0.208,1.39 (inactive),-0.711,-0.616,1.13 (inactive)
COC(=O)Cn1c(C(=O)N2CCCC2)cc2c1C[C@H]1CN(C(=O)c3ccccc3)[C@@](Cc3ccc(OC)cc3)(C(=O)OC)[C@@H]21,-1.45 (inactive),0.51,15.3 (active),2.13 (inactive),1.68 (inactive),1.43 (inactive),-0.56,0.857 (inactive),0.778 (inactive),2.44,-0.643,-0.574,0.0447,-1.72,-2.24,1.49,-1.1 (inactive),-0.623,-1.95,-1.09 (inactive)
CCN1C(C)=C(C(=O)OC)[C@@H](c2ccccc2)N2C(=O)[C@@]3(C(=O)OC)O[C@@]12[C@@H]1C(=O)N(c2ccccc2)C(=O)[C@@H]13,0.325 (inactive),0.0166,0.69 (inactive),-0.39 (inactive),0.0305 (inactive),-1.08 (inactive),0.422,-0.816 (inactive),0.267 (inactive),-0.283,0.0365,1.67,-0.805,0.871,-0.892,0.564,1.17 (inactive),1.22,0.0907,0.677 (inactive)
C=CCC(OC(C)=O)[C@@H]1[C@@H](N(Cc2cc3ccccc3o2)C(=O)c2ccc(C)cc2)c2cc(OCCCO)ccc2N1C(=O)c1ccc2ccccc2n1 (stereo not given in full),3.08 (inactive),-0.007,0.834 (inactive),0.345 (inactive),-0.629 (inactive),0.432 (inactive),0.469,0.12 (inactive),0.589 (inactive),1.51,2.73,0.362,1.54,0.906,1.09,2.46,1.5 (inactive),0.648,1.19,1.66 (inactive)
CO[C@H]1COC(=O)[C@@H](Cc2ccccc2)NC(=O)[C@@H](C)COC(=O)CC=C[C@@H]1C,0.428 (inactive),-0.0573,-0.224 (inactive),-0.204 (inactive),-0.234 (inactive),-0.481 (inactive),-0.003,-0.246 (inactive),0.937 (inactive),0.264,0.899,0.172,0.662,0.221,0.373,0.606,0.0117 (inactive),0.175,0.662,1.2 (inactive)
NC(=O)NCC#Cc1ccc2c(c1)[C@]1(C(=O)N2)[C@H](C(N)=O)[C@H]2C(=O)O[C@H](c3ccccc3)[C@H](c3ccccc3)N2[C@@H]1c1ccccc1OCCO,-0.925 (inactive),0.199,2.15 (inactive),0.0353 (inactive),-3.88 (inactive),-0.146 (inactive),-0.128,2.1 (inactive),1 (inactive),0.53,-1.23,0.634,-0.945,-0.211,-0.186,-1.01,-0.287 (inactive),-1.05,-0.386,0.79 (inactive)
C=CCC(OC(C)=O)[C@@H]1[C@@H](N(Cc2cccc3ccccc23)C(=O)Cc2ccc(F)cc2)c2cc(OCCCO)ccc2N1C(=O)Cc1ccc2ccccc2c1 (stereo not given in full),0.576 (inactive),-0.0162,1.71 (inactive),0.605 (inactive),-0.0952 (inactive),0.434 (inactive),0.163,-0.606 (inactive),0.626 (inactive),0.765,0.677,-0.399,0.607,0.853,-0.538,1.72,0.38 (inactive),-0.0877,-0.24,0.775 (inactive)
COc1cc(CO)cc(I)c1O[C@H]1C=C(C(=O)NCCO)C[C@@H](NCCc2c[nH]c3ccccc23)[C@@H]1O,0.878 (inactive),0.335,11.3 (active),0.928 (inactive),1.22 (inactive),-0.869 (inactive),2.21,-0.912 (inactive),-1.4 (inactive),-0.447,1.74,-0.335,0.0706,-0.68,-0.391,-1.01,1.01 (inactive),0.166,-0.389,0.279 (inactive)
O=C(CS)NCCCCCNC(=O)[C@H]1C[C@H]2C(=O)N[C@@H](Cc3ccccc3)C(=O)N2[C@H]1c1ccc(O)cc1,0.956 (inactive),0.0371,6.87 (inactive),-0.29 (inactive),-1.1 (inactive),-1.95 (inactive),0.263,0.99 (inactive),-0.205 (inactive),0.0913,-0.142,1.62,-1.02,-0.193,0.575,0.248,0.765 (inactive),-0.539,0.368,0.411 (inactive)
C[N+](C)(C)CCCCNC(=O)[C@H]1C[C@H]2C(=O)NCC(=O)N2[C@H]1c1cccc(OCCO)c1,-0.184 (inactive),0.223,2.81 (inactive),-0.0646 (inactive),-2.28 (inactive),-0.0179 (inactive),0.0455,-1.21 (inactive),0.0245 (inactive),0.259,-0.471,-0.387,-0.347,-0.0358,0.311,-1.13,-0.373 (inactive),-0.074,-0.314,-0.0078 (inactive)
O=C(CS)NCCCCCNC(=O)[C@H]1C[C@H]2C(=O)N3CCC[C@H]3C(=O)N2[C@H]1c1ccc(O)cc1,1.65 (inactive),0.357,2.68 (inactive),-0.856 (inactive),-2.55 (inactive),-1.63 (inactive),1.24,0.274 (inactive),0.00663 (inactive),0.214,0.931,-0.172,-0.0292,0.965,-0.0858,1.89,0.797 (inactive),0.34,-0.235,0.641 (inactive)
COCCOC(=O)N1C(=O)[C@@]2(c3cc(C#CCCO)ccc31)[C@H](C(=O)N1CCCCCCC1)[C@H]1C(=O)O[C@H](c3ccccc3)[C@H](c3ccccc3)N1[C@@H]2c1ccc(O)cc1,3.86 (inactive),1.6,1.06 (inactive),-0.755 (inactive),-0.0793 (inactive),-1.32 (inactive),5.3,1.7 (inactive),0.807 (inactive),1.67,1.53,0.843,1.87,0.555,-0.479,0.538,2.37 (inactive),-1.04,0.0272,0.641 (inactive)
